Values joined by “and” are separate entries in the source; they are usually repeats but may differ in a detail not shown here. Equal entries are not always repeated. A number with no mark means an inactive call. Records with an inconclusive call do not appear. Active and inactive are the calls of the source. Unless noted, calls come from the whole dose curve; as a rule, active = well fitted activation curve with a large enough effect; inconclusive = small, poorly fitted or top-dose-only effect; inactive = flat fitted curve, though single readings scatter.
System: not listed separately
Experiment: qHTS assay for small molecule activators of the nuclear factor-kappa B (NF-kB) signaling pathway (AID 651749; active = well fitted activation curve with a large enough effect in the signal ratio; the % refers to the signal ratio; note: % of control where 0% means no effect)
Details: NF-kB-bla ME-180 cells, beta-lactamase FRET ratio, 16 h; stronger effect = higher value
In short: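 NF-kB-bla ME-180 cells, 2,000/well; 23 nL compound or DMSO pinned; 16 hr, 37C/5% CO2; beta-lactamase FRET read-out.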
In the case of `O=C(Nc1ccc([N+](=O)[O-])cc1Cl)c1cc(Cl)ccc1O`, the activation is reported as -2.6%. For `CCOC(=O)C(C)(C)Oc1ccc(Cl)cc1`, the activation was -3.61%. With `CC(C)Cc1ccc(C(C)C(=O)O)cc1` (configuration not stated) the activation was -1.23%. For `O=c1c(-c2ccc(O)cc2)coc2cc(O)cc(O)c12`, the activation was 3.3% and 4.88%. For `CCC1(c2ccccc2)C(=O)NCNC1=O`, the activation was 0.499% and -0.837%. With `COc1ccc2[nH]cc(CCNC(C)=O)c2c1` the activation was -0.27% and 0.655% and 0.179%. For `Nc1ccn([C@H]2CC[C@@H](CO)O2)c(=O)n1`, the activation was -0.557% and 0.274%. `Cn1c(=O)c2[nH]cnc2n(C)c1=O` gave an activation of 0.41%.

Biological target: Tumor necrosis factor (Homo sapiens) (UniProt P01375)
Sequence (P01375 whole entry, looked up): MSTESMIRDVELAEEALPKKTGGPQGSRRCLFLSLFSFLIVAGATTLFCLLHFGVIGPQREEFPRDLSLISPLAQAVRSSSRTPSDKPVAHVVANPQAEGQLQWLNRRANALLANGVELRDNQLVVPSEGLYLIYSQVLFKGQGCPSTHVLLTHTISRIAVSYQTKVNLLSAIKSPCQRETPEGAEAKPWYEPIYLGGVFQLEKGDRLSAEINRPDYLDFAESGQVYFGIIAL
Experiment: qHTS assay to identify small molecules that stimulate Tumor Necrosis Factor-alpha (TNF-alpha) secretion (AID 651757; active = well fitted curve in the direction sought with a large enough effect in the signal ratio; the % refers to the signal ratio; note: 0% is about no effect)
Details: Human cells, HTRF 665/615 ratio; series mostly up to 92.2 µM
In short: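 THP-1 cells, 3000/well; compound 17 hrs, 37 C; add cryptate/XL665 anti-TNF-alpha antibody pair; 3 hr RT; TR-FRET (HTRF) read of secreted TNF-alpha. Quantitative HTS format.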
In the case of `Cn1c(=O)c2c(ncn2C)n(C)c1=O`, the outcome is reported as “inactive”. With `CCC1(c2ccccc2)C(=O)NCNC1=O` the outcome was “inactive”. In the case of `NS(=O)(=O)c1cc2c(cc1Cl)NCNS2(=O)=O`, the outcome is reported as “inactive”. In the case of `Nc1ccn([C@H]2CC[C@@H](CO)O2)c(=O)n1`, the outcome is reported as “inactive”. For `Cn1c(=O)c2[nH]cnc2n(C)c1=O`, the outcome was “inactive”.

System: not listed separately
Experiment: qHTS assay for environmental chemicals that activate the Aryl hydrocarbon Receptor (AhR) signaling pathway (AID 651777); note: nearly all actives have a fitted effect of over 15% in size; note: potency is the fitted concentration of half-maximal effect; for activation: % of control where 0% means no effect
Details: 1A2-DRE human hepatoma cells, luciferase, 24 h; activation: stronger effect = higher value
In short: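 Luminescence read-out: One-Glo added for 30 min at RT after 24 hr compound treatment (37 C, 5% CO2) of human hepatoma cells expressing a DRE/CYP1A2 promoter–luciferase reporter; increased signal indicates AhR activation.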
With `O=C(Nc1ccc([N+](=O)[O-])cc1Cl)c1cc(Cl)ccc1O` the Potency was 1.41 µM (active). `CCOC(=O)C(C)(C)Oc1ccc(Cl)cc1` gave an activation of 0.305%. `CC(C)Cc1ccc(C(C)C(=O)O)cc1` (configuration not stated) gave an activation of -1.21%. For `Cn1c(=O)c2c(ncn2C)n(C)c1=O`, the activation was -0.0272% and 0.654%. For `O=c1c(-c2ccc(O)cc2)coc2cc(O)cc(O)c12`, the Potency was 12.6 µM (active). In the case of `CCC1(c2ccccc2)C(=O)NCNC1=O`, the activation is reported as -1.18% and 8.62%. In the case of `NS(=O)(=O)c1cc2c(cc1Cl)NCNS2(=O)=O`, the activation is reported as 0.0029% and 2.21%. For `COc1ccc2[nH]cc(CCNC(C)=O)c2c1`, the activation was 0.634% and 1.82% and 3.42%. `Cn1c(=O)c2[nH]cnc2n(C)c1=O` gave an activation of 3.65%.

Biological target: Peroxisome proliferator-activated receptor alpha (Homo sapiens) (UniProt Q07869)
Sequence (Q07869 whole entry, looked up): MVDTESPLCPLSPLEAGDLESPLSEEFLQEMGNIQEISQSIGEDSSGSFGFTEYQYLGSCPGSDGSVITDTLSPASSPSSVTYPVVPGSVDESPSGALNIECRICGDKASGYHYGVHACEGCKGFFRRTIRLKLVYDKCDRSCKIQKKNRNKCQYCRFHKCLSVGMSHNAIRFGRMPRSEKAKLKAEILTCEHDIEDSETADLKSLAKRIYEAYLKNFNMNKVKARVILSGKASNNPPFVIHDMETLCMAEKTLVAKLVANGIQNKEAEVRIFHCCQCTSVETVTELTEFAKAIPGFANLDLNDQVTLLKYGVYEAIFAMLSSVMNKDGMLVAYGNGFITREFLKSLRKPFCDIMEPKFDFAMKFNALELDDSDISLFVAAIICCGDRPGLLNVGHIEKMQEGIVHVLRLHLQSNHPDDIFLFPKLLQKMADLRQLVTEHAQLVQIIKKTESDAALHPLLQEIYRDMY
Experiment: qHTS assay for small molecule agonists of the peroxisome proliferator-activated receptor alpha (PPARalpha) signaling pathway (AID 651778); note: % of control where 0% means no effect
Details: PathHunter PPARalpha complementation, chemiluminescence, 6 h; max response: stronger effect = higher value
In short: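 Enzyme-fragment complementation assay in which ligand-bound PPARalpha translocates and forms an active enzyme that generates chemiluminescence. Cells were plated overnight, exposed to compound for 6 hr at 37 C, and then given detection reagent for 60 min at room temperature.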
`O=C(Nc1ccc([N+](=O)[O-])cc1Cl)c1cc(Cl)ccc1O` gave a max response of -1.62%. With `CCOC(=O)C(C)(C)Oc1ccc(Cl)cc1` the max response was 5.39%. Compound `CC(C)Cc1ccc(C(C)C(=O)O)cc1` (configuration not stated) has a max response of -0.128%. For `Cn1c(=O)c2c(ncn2C)n(C)c1=O`, the max response was -7.69% and -2.94%. In the case of `O=c1c(-c2ccc(O)cc2)coc2cc(O)cc(O)c12`, the max response is reported as -1.44% and -0.484%. With `CCC1(c2ccccc2)C(=O)NCNC1=O` the max response was -5.03% and -3.26%. In the case of `NS(=O)(=O)c1cc2c(cc1Cl)NCNS2(=O)=O`, the max response is reported as -0.533% and -1.17%. For `COc1ccc2[nH]cc(CCNC(C)=O)c2c1`, the max response was -3.03% and -8.27% and 0.529%. In the case of `Nc1ccn([C@H]2CC[C@@H](CO)O2)c(=O)n1`, the max response is reported as -1.99% and 0.814%. With `Cn1c(=O)c2[nH]cnc2n(C)c1=O` the max response was -1.61%.

Source: PubChem BioAssay (NCATS)
